This is one part of a sample in which hits are shown more often than they occur.
HT1080-NT tox – kills 2HG-producing HT-1080-NT fibrosarcoma cells; HT-1080-NT fibrosarcoma viability, CellTiter-Glo ATP luminescence, 48 h; Potency, µM (highest dose often 46.1 µM), for the others: at the highest dose activity, negative = less viability, actives largely listed as cytotoxic; 360,000 compounds, 1.6% hits;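 note: NT is the 2HG producing partner of a matched IDH1 knockdown line; potency is the fitted concentration of half-maximal effect; 0% = DMSO-treated cells and -100% = media-only wells without cells; nearly all actives have a fitted effect of over 55% in size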
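Toxicity toward the 2HG-producing NT line was scored as %Activity, normalised to DMSO and no-cell wells, from CellTiter-Glo luminescence after 48 hours' treatment.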
IL-1B inflam inh – inflammasome signaling inhibition, IL-1 beta readout; activity change, % at 57.5 µM; 360,000 compounds, 4.7% hits; THP-1 LPS/ATP IL-1B secretion, AlphaLISA, 16 h; hits give low values; in the data active = activity change below about -50%; inconclusive = mostly about -30% to -49%
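THP-1 cells pretreated 1 hr with compounds (up to 57.5 uM final), then stimulated with LPS (250 ng/mL final) plus ATP (1.25 mM final); secreted IL-1B measured by AlphaLISA after 16 hr, decreased signal indicating inhibition.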
12-LOX inh – blocks human arachidonate 12S-lipoxygenase; purified 12hLO, xylenol orange hydroperoxide absorbance; AID 1671190; 580,000 compounds, 1.1% hits; Potency, µM (top dose mostly 108 µM), without a hit: top-dose activity change, negative = inhibition, usual class: inhibitors; P18054; note: potency is the fitted concentration of half-maximal effect
Target sequence (P18054 whole entry, looked up): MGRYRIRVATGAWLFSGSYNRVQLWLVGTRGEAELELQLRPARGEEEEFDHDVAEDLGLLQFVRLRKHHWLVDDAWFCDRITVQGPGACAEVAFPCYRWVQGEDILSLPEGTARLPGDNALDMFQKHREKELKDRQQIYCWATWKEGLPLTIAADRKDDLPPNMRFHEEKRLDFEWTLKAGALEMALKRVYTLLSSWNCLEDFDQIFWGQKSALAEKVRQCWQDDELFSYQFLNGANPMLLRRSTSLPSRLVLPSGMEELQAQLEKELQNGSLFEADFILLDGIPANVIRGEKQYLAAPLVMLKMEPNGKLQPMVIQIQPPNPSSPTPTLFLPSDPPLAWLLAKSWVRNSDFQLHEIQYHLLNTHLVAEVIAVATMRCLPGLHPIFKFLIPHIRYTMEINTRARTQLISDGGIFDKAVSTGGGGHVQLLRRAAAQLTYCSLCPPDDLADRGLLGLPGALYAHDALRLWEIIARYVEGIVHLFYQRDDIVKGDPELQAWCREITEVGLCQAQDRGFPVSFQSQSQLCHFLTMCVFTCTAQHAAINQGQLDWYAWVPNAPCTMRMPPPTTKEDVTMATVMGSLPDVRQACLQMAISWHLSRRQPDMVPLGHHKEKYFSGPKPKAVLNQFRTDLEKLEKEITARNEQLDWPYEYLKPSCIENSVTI
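Hydroperoxide product was detected by ferrous iron/xylenol orange as the 573 to 405 nm absorbance ratio. Arachidonic acid at 40 uM (final) was turned over for 30 min at room temperature by 150 nM human 12hLO, pH 7.0 Hepes buffer, after 15 min compound preincubation.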
DT40 TDP1 CPT – growth inhibition of DT40 Tdp1-/-;hTDP1 cells with camptothecin (screen for TDP1 inhibitors); 420,000 compounds, 12% hits; chicken DT40 Tdp1-/-;hTDP1 cells + 20 nM CPT, ATP luminescence, 48 h; Potency, µM (doses to about 46.2 µM), without a hit: top-dose activity change, negative = growth inhibition, actives largely listed as inhibitors; note: potency is the fitted concentration of half-maximal effect; nearly all actives have a fitted effect of over 55% in size
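Chicken DT40 Tdp1-/- cells stably complemented with human TDP1 were seeded at 400 cells/well in medium containing 20 nM camptothecin, exposed to pin-transferred compounds, and grown at 37 °C for at least 48 hr. Viability was read as ATP luminescence.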
HT1080 IDH1KD tx – HT-1080 IDH1 knockdown cell toxicity (counter line). HT-1080 IDH1 knockdown viability, ATP luminescence, 48 h. Potency, µM (highest dose often 46.1 µM), for the others: at the highest dose activity, negative = toxicity, usual class: cytotoxic. 360,000 compounds, 2% hits;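 note: potency is the fitted concentration of half-maximal effect; 0% = DMSO wells and -100% = cell-free medium wells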
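In this qHTS, HT-1080 cells depleted of IDH1 are exposed for 48 h at 37 °C to compound titrations. Toxicity is scored from CellTiter-Glo luminescence, with DMSO as full viability and medium alone as none.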
DT40 TDP1 no CPT – qHTS for Inhibitors of human tyrosyl-DNA phosphodiesterase 1 (TDP1): qHTS in cells in absence of CPT; DT40 Tdp1-/- hTDP1 cells, no CPT, ATP luminescence, 48 h; Potency, µM (titrated, usually from 46.2 µM), for inactives: at the highest dose activity change, negative = growth inhibition, most hits filed as inhibitors; 420,000 compounds, 15% hits; AID 686978, 2013; note: potency is the fitted concentration of half-maximal effect; nearly all actives have a fitted effect of over 55% in size
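Growth kinetics read by CellTiter-Glo luminescence after ≥48 hr at 37 °C. Cells: DT40 Tdp1-/- stably carrying human TDP1, 400 per well, compound exposure in the absence of CPT (DMSO vehicle).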
* = called active by the depositor; ? = inconclusive; / = no result given; ! = not active in a repeat; [ ] = dose if it differs, or a comment. Unless noted, calls come from the whole dose curve; as a rule, active = well fitted curve in the direction sought with a large enough effect; inconclusive = small, poorly fitted or top-dose-only effect, or another doubt; inactive = no such curve, though single readings can be large; an effect the other way counts as inactive or inconclusive. Unless noted, % is set by controls: 0 for no effect and ±100 for the full control effect.

SMILES | HT1080-NT tox | IL-1B inflam inh | 12-LOX inh | DT40 TDP1 CPT | HT1080 IDH1KD tx | DT40 TDP1 no CPT
CNC(=O)c1c(NC(=O)c2ccc(S(=O)(=O)N(C)c3ccccc3)cc2)sc2c1CCN(C(C)C)C2 | -4% | 43 | 0% | 18µM* | -1% | 18µM*
O=C(COc1ncnc2ccc(Br)cc12)Nc1ccc(F)c(F)c1 | / | / | 12% | / | / | /
Cc1ccc(S(=O)(=O)N2CCCCC2C(=O)N(C)c2ccccc2)cc1 (stereo not drawn) | -12% | 24 | 61% | 16µM* | 0% | 15µM*
CCCn1nc(NC(=O)c2cccs2)c2cc3ccc(C)cc3nc21 | -15% | -16 | 77% | ? | -3% | ?
O=C(Cc1ccsc1)N1CCCn2cc(-c3ccccc3F)nc21 | / | / | -5% | / | / | /
COc1ccc(C2C(=O)N(C3CCCCCC3)CC(=O)N2Cc2ccccc2)cc1OC (stereo not drawn) | 9% | -7 | 11% | ? | 1% | ?
COc1ccc(C(=O)N2CCCC(C)(C(=O)NS(=O)(=O)C3CC3)C2)cc1 (stereo not drawn) | 11% | 24 | -16% | ? | 20% | 1.5µM*
Cc1ccccc1-c1nccn2c(C3CN(Cc4ccccc4O)C3)ncc12 | / | / | 61%[176 µM] | / | / | /
COCCn1c(COc2cccc(-n3nnnc3C)c2)nnc1C1CC(N)C1 (stereo not drawn) | / | / | -4% | / | / | /
CC(C(Sc1ccccc1N)c1ccccc1)[N+](=O)[O-] (stereo not drawn) | ? | -85* | ? | 3.7µM* | ? | 3.7µM*
COCCCNC(=O)c1ccc(CSc2nc3cccnc3n2Cc2ccc(OC)cc2)cc1 | / | / | -15% | 23µM* | / | 16µM*
CC(C)CNC(=S)N(CCN(C)C)Cc1cc2cc3c(cc2[nH]c1=O)OCO3 | -1% | ? | 0% | ? | -7% | 5.2µM*
c1ccc(-n2cnnc2SCc2cn3ccsc3n2)cc1 | 14% | -1 | 3% | -10% | 22% | -18%
CCOC(=O)C1CCCN(C(=O)c2cc(-c3ccc(F)cc3)nc3ccccc23)C1 (stereo not drawn) | ? | -14 | 1% | ? | -9% | 15µM*
COc1ccc(C2SCCN2C(=S)Nc2ccc(Cl)cc2)cc1 (stereo not drawn) | -6% | -6 | -20% | -21% | -2% | -12%
CS(=O)(=O)c1ccc(C(=O)OCC(=O)Nc2cccnc2Cl)cc1[N+](=O)[O-] | -28% | -96* | / | 6.5µM* | ? | 8.2µM*
COc1ccc(C(=O)C(=NN)c2ccccc2)cc1 | 1% | 0 | -19% | -12% | -7% | -5%
Cn1nc(C(=O)NCCc2ccc(S(N)(=O)=O)cc2)c2c1-c1ccccc1S(=O)(=O)C2 | 4% | 0 | 12% | 1% | 14% | 5%
CCc1nc2c(OCc3ccc(F)c(F)c3)cccn2c1N(C)C(=O)c1ccc(C)cc1 | -25% | -15 | ? | 23µM* | -4% | 9.2µM*
Cc1c(CCC(=O)N2CCC(C(=O)O)(c3ccccc3)CC2)c(=O)oc2cc3oc4c(c3cc12)CCCC4 | 1% | 15 | 0% | 1% | 1% | -13%
Cc1ccc2c(c1)C(=O)N1[C@H]3c4cc(C)ccc4OC[C@@H]3[C@H](c3ccccc3)[C@]1(C)C(=O)N2 | ? | -53* | -18% | 12µM* | 7.3µM* | 13µM*
COC(=O)c1cccc(N/C=C(\[N+](=O)[O-])S(=O)(=O)c2ccccc2)c1 | 13% | 6 | 0% | 4% | 19% | -25%
C[S+](=O)([O-])N1CC2(CCCN2Cc2cccnc2)Cc2ccccc21 (stereo not drawn) | / | / | 2%[6.33 µM] | / | / | /
CC(=O)N1N=C(c2ccccc2)CC1c1cn(C)c2ccccc12 (stereo not drawn) | 0% | ? | -6% | ? | -8% | 21µM*
CCc1c(N)nc(N)nc1Nc1ccccc1Cl | ? | 18 | 3% | 18µM* | -18% | 21µM*
SMILES | HT1080-NT tox | IL-1B inflam inh | 12-LOX inh | DT40 TDP1 CPT | HT1080 IDH1KD tx | DT40 TDP1 no CPT
CC1CCc2nc3ccccc3c(C(=O)OCC(=O)N3CCc4ccccc43)c2C1 (stereo not drawn) | -14% | 23 | -3% | 8.2µM* | -3% | 5.8µM*
O=C1C2CC=CCC2C(=O)N1c1ccc(N2CCN(c3ccccn3)CC2)c([N+](=O)[O-])c1 (stereo not drawn) | ? | 6 | -13% | ? | 2% | 16µM*
CCOC(=O)c1ccc(Nc2nc3nonc3nc2Nc2cccc(C)c2C)cc1 | / | / | -14% | 2.6µM* | / | 2.1µM*
Cc1ccc2c(C(=O)Nc3ccc(N4CCOCC4)cc3)cc(NC(=O)C3CCC3)cc2n1 | / | / | 95% | / | / | /
Clc1ccc(N/N=C/c2ccccc2)cc1Cl | / | / | 2.2µM* | / | / | /
CN1C[C@@H](NC(=O)COc2ccccc2)C[C@H]1c1nc(-c2ccncc2)no1 | / | / | 57%[176 µM] | / | / | /
CCCCNc1nc2ccccc2nc1NS(=O)(=O)c1cccc(C)c1 | / | / | -18% | / | / | /
c1ccc(-c2nc(C3CCNC3)no2)nc1 (stereo not drawn) | / | / | 26% | / | / | /
CCN(CC)c1cc(NCCO)c([N+](=O)[O-])c2nonc12 | -10% | -8 | ? | -14% | -10% | -17%
Cc1cc(=O)oc2cc3c(cc12)CCC1(CCC(C)CC1)O3 (stereo not drawn) | / | / | 2% | / | / | /
OCC1(Cc2ccccc2)CCN(Cc2cnc(-c3cccc4ccccc34)nc2)CC1 | -7% | -57* | -20% | ? | -5% | ?
CC1CCN(CCc2nc3cc(NC(=O)Nc4ccccc4)ccc3n2C)CC1 | 0% | -2 | -21% | 21µM* | 14% | ?
CCCCn1c(NCc2ccc3c(c2)OCO3)nc2ccccc21 | -27% | -51* | 339% | ? | -29% | 26µM*
COc1ncccc1-c1nccc2c(=O)cc(N3CCOCC3)oc12 | / | / | 3%[176 µM] | / | / | /
O=C(O)c1ccccc1C(=O)NNC(=O)C(c1ccccc1)c1ccccc1 | 6% | -19 | -3% | -1% | 15% | 16%
CC(C)c1ccc(/C=C2\SC(=O)N(CC(=O)NCCCn3ccnc3)C2=O)cc1 | -18% | -1 | -10% | ? | 0% | 15µM*

Bioassay records from PubChem.
